The nature of experiment [1]: qHTS assay to identify small molecule antagonists of the estrogen related receptor (ERR) signaling pathway from Tox21 library - cell viability counter screen (AID 1224834). Further: nearly all actives have a fitted effect of over 30% in size. The gist of the method: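 Fluorescence from CellTiter-Fluor gives the viability read-out, taken 30 min after reagent addition. Before that, ERR cells seeded 6 h earlier were incubated with compounds for 17.5 h at 37 C.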

In experiment [2] the target is Luciferin 4-monooxygenase (Photinus pyralis) (UniProt P08659). The experiment can be described thus: qHTS assay to identify small molecule inhibitors of firefly luciferase (AID 1224835). Further: nearly all actives have a fitted effect of over 25% in size. The gist of the method:
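Biochemical qHTS: compounds run as interplate titrations against purified firefly enzyme, with D-luciferin and ATP each at its KM concentration. Light output recorded by CCD imaging.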
Background: Quantitative high-throughput screening tests each substance at several concentrations.

Experiment [3] is described as follows: qHTS assay to identify small molecule agonists of the constitutive androstane receptor (CAR) signaling pathway - cell viability counter screen (AID 1224836). Further: nearly all actives have a fitted effect of over 45% in size. The gist of the method: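 Counter screen multiplexed with the CAR reporter readout: HepG2 cells co-transfected with hCAR and the CYP2B6-2.2kb construct receive a 15-concentration compound series and 0.75 uM PK11195 (final), then CellTiter-Fluor fluorescence is read after 23 h.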

Experiment [4] can be described thus: qHTS assay to identify small molecule antagonists of the constitutive androstane receptor (CAR) signaling pathway - cell viability counter screen (AID 1224837). Further: nearly all actives have a fitted effect of over 45% in size. The gist of the method: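 HepG2-CYP2B6-hCAR cells, 2500/well, 4 hr pre-incubation; compound titration, 15 conc.; CITCO 50 nM final; 23 hr, 37 C/5% CO2; CellTiter-Fluor, fluorescence intensity.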
Experiment [5] in a line: qHTS assay to identify small molecule antagonists of the estrogen related receptor signaling pathway with the pleiotropic PPARgamma coactivator (PGC) from Tox21 10K library - cell viability counter screen (AID 1224840; active means well fitted cell-killing curve with a large enough effect in the repeat runs, not every such curve was filed as active; further: nearly all actives have a fitted effect of over 40% in size). A digest of the protocol: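 PGC/ERR cells, 2,000/well; 6 h pre-incubation 37 C/5% CO2; cpd in DMSO via pin tool; 17.5 h 37 C; CellTiter-Fluor, 30 min; fluorescence.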

Experiment [6] is described as follows: qHTS assay to identify small molecule antagonists of the estrogen related receptor signaling pathway with the pleiotropic PPARgamma coactivator (PGC) from Tox21 10K library (AID 1224841; call rule not given here; further: actives are mostly falling curves and most rising ones were filed inactive; nearly all actives have a fitted effect of over 50% in size). A digest of the protocol:
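PGC/ERR cell line, 2,000 cells/well; 6 h pre-incubation 37 C/5% CO2; compounds (DMSO) pinned in; 18 h, 37 C; One-Glo, 30 min RT; luminescence.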

A short description of experiment [7]: qHTS assay to identify small molecule agonists of the estrogen related receptor signaling pathway with the pleiotropic PPARgamma coactivator (PGC) from Tox21 10K library (AID 1224842). Further: nearly all actives have a fitted effect of over 15% in size. A digest of the protocol: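 PGC/ERR reporter cell line, 2,000 cells per well, incubated 6 h at 37 C before 23 nL compound in DMSO was added. After 18 h at 37 C, One-Glo luminescence read following 30 min at room temperature.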

Experiment [8] in a line: qHTS assay to identify small molecule agonists of H2AX (AID 1224845; active means well fitted activation curve with a large enough effect in the signal ratio in the repeat runs, not every such curve was filed as active; the % refers to the signal ratio; further: potency means the concentration at half of the fitted maximal effect). The gist of the method: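 Wild-type CHO-K1 cells, plated overnight, exposed 3hr at 37C to 15 concentrations (0.76% DMSO final). Lysed, then HTRF anti-pH2AX (S139) cryptate and anti-H2AX-d2 antibodies, 24 hr room temperature; 665/620 nm emission read.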
Experiment [9] is described as follows: qHTS assay to identify small molecule agonists of the hypoxia (HIF-1) signaling pathway (AID 1224846; active means well fitted activation curve with a large enough effect in the signal ratio in the repeat runs, not every such curve was filed as active; the % refers to the signal ratio). A digest of the protocol:
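Cell line: CellSensor HRE-bla ME-180; 2,000 cells/well; 0.5% dialyzed FBS; 5 h preincubation; DMSO compound pin transfer; 17 h, 37C, 5% CO2; CCF4-AM added; bla FRET signal scored for activation.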

Experiment [10] is described as follows: qHTS assay to identify small molecule agonists of H2AX - cell viability counter screen (AID 1224847; calls by dose curve; further: top concentration of the series differs between compounds; nearly all actives have a fitted effect of over 30% in size). A digest of the protocol: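 We seed wild-type CHO-K1 cells overnight, treat them for 3 hr at 37C with compounds in 15-concentration series, and quantify remaining viability by CellTiter-Glo luminescence.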
A short description of experiment [11]: qHTS assay to identify small molecule antagonists of the estrogen related receptor (ERR) signaling pathway from Tox21 library (AID 1224848). Further: nearly all actives have a fitted effect of over 50% in size. A digest of the protocol: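 ERR reporter cell line (from NTP) seeded 2,000 cells/well, rested 6 h at 37 C/5% CO2, then pin-dosed with compounds in DMSO. After 18 h at 37 C, ONE-Glo added; luminescence read after 30 min at room temperature.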

Experiment [12] in a line: qHTS assay to identify small molecule agonists of the estrogen related receptor (ERR) signaling pathway from Tox21 library (AID 1224849; calls by dose curve; further: nearly all actives have a fitted effect of over 15% in size). The following applies: ERR reporter cell line, ONE-Glo luciferase, 18 h. The gist of the method:
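ERR cells, 6 h pre-incubation 37 C/5% CO2; cpd in DMSO pinned; 18 h 37 C; ONE-Glo added, 30 min RT; luminescence read. Agonist mode, qHTS.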

Experiment [13] can be described thus: qHTS RealTime-Glo MT Cell Viability Assay in HepG2 cells - 24 hour (AID 1224867). Further: nearly all actives have a fitted effect of over 50% in size. A digest of the protocol: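 HepG2 suspension premixed with RealTime-Glo reagents is plated at 600 cells per well and left 5 h at 37 C/5% CO2. Compounds in DMSO then go in, and bioluminescence reflecting viable cell number is recorded over 40 h.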
Experiment [14] is described as follows: qHTS RealTime-Glo MT Cell Viability Assay in HEK293 cells - 32 hour (AID 1224868). Further: nearly all actives have a fitted effect of over 50% in size. Further: potency means the concentration at half of the fitted maximal effect. The gist of the method: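 Reads taken at 0, 8, 16, 24, 32 and 40 h from the same wells. HEK293 cells (600/well) carried RealTime-Glo reagents from seeding, with compound added after a 5 h settle at 37 C.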
Experiment [15] can be described thus: A CellTox Green Cytotoxicity Assay to monitor cytotoxicity in HEK293 cells - 0 hour (AID 1224869). Further: nearly all actives have a fitted effect of over 50% in size. The gist of the method: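 Nonlytic real-time cytotoxicity: HEK293 + CellTox Green reagent plated, 5 h preincubation, pintool compound addition (23 nL in DMSO), 37 C for 40 h, fluorescence measured at successive time points.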
A short description of experiment [16]: qHTS RealTime-Glo MT Cell Viability Assay in HepG2 cells - 40 hour (AID 1224870). Further: nearly all actives have a fitted effect of over 50% in size. The gist of the method:
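HepG2 cells (600/well) mixed with RealTime-Glo MT reagent, settled 5 h at 37 C/5% CO2 before compound addition. Nonlytic NanoLuc luminescence from viable-cell prosubstrate reduction read repeatedly during 40 h treatment at 37 C.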

Experiment [17] concerns the target Nuclear receptor subfamily 1 group I member 3 (Homo sapiens) (UniProt Q14994). Kind of experiment: qHTS assay to identify small molecule antagonists of the constitutive androstane receptor (CAR) signaling pathway (AID 1224838).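 Further: HepG2 cells stably expressing hCAR with CYP2B6 luciferase reporter stimulated by CITCO; nearly all actives have a fitted effect of over 40% in size.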 The gist of the method:
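HepG2-CYP2B6-hCAR cells; 4 h pre-incubation; cpd (15 conc) + CITCO 50 nM final; 24 h, 37 C/5% CO2; ONE-Glo, luminescence.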

Experiment [18] is described as follows: qHTS assay to identify small molecule agonists of the hypoxia (HIF-1) signaling pathway - cell viability counter screen (AID 1224844; calls by dose curve; further: nearly all actives have a fitted effect of over 50% in size; further: potency means the concentration at half of the fitted maximal effect). The gist of the method:
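ME-180 HRE-bla cells, 2,000/well, 0.5% dialyzed FBS; 5 hr settle, 17 hr compound at 37C/5% CO2; CCF4-AM reporter read first, then CellTiter-Glo luminescence after 30 min RT.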

In experiment [19] the target is Thyrotropin receptor (Homo sapiens) (UniProt P16473). The experiment can be described thus: qHTS assay to identify small molecule agonists of the thyroid stimulating hormone receptor (TSHR) signaling pathway (AID 1224843; calls by dose curve; further: nearly all actives have a fitted effect of over 45% in size). A digest of the protocol:
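TSHR-HEK293 cells in agonist mode, 30 min room-temperature step, then cAMP measured by competitive HTRF (cAMP-d2 with anti-cAMP cryptate) after 1 h at room temperature. Tested at 15 concentrations in triplicate.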

Values joined by “and” are separate entries in the source; they are usually repeats but may differ in a detail not shown here. Identical values can stand only once. Values without a mark were called inactive. Records with an inconclusive call do not appear. Active and inactive are the calls of the source. Unless noted, the call rests on the fitted dose curve; in most records, active means well fitted curve in the direction sought with a large enough effect in the repeat runs; inconclusive means weak or mixed curves; inactive means no such curve, though single readings can be large; an effect the other way counts as inactive or inconclusive.
On the % scale 0 is the no-effect control and ±100 the full control effect.

Sequence of Thyrotropin receptor (Homo sapiens) (P16473 whole entry, looked up): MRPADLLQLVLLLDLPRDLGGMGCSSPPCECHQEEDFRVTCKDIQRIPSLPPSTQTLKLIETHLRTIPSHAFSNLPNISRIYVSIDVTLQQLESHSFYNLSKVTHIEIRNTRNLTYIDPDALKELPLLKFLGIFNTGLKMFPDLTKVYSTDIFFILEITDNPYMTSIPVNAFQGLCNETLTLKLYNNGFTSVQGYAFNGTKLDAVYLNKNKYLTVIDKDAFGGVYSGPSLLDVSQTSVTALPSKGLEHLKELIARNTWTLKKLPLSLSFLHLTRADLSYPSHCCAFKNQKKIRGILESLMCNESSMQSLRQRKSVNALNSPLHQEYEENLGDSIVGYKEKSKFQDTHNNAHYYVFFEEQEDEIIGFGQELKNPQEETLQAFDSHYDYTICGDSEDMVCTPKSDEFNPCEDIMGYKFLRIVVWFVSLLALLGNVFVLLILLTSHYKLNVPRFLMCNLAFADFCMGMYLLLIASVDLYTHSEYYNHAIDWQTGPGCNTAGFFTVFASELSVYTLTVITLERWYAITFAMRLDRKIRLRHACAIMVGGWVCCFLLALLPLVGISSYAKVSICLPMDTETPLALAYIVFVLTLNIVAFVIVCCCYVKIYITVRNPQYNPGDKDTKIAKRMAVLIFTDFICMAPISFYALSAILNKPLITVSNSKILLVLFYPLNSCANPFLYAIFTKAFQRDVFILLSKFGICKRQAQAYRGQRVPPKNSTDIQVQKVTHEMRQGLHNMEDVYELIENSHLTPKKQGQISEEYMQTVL
Sequence of Nuclear receptor subfamily 1 group I member 3 (Homo sapiens) (Q14994 whole entry, looked up): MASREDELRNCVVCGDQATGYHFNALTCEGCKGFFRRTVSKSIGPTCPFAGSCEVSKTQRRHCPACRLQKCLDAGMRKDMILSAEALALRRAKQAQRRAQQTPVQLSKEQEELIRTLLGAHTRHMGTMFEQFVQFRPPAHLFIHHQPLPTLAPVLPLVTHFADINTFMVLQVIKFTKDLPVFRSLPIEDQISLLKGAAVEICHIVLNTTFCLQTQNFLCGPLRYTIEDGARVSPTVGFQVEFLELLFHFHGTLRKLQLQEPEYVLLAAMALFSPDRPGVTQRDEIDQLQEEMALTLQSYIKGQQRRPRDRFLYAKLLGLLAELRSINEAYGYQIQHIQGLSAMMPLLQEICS
Sequence of Luciferin 4-monooxygenase (Photinus pyralis) (P08659 whole entry, looked up): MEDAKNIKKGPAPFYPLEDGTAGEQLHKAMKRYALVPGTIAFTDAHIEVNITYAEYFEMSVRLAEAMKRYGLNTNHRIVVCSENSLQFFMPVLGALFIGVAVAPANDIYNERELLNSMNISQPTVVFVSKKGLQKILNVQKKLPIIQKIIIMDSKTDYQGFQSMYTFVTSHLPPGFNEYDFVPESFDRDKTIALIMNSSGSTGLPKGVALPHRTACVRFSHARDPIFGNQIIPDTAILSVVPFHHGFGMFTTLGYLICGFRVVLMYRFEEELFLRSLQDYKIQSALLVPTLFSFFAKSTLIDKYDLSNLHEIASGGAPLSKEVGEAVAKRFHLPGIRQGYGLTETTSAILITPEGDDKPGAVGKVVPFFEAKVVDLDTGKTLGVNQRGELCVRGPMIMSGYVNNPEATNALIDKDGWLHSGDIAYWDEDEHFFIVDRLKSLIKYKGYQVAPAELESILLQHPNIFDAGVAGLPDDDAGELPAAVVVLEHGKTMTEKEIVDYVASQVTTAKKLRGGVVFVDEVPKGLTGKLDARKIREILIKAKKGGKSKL

With `NP(N)(=O)NC(=O)c1ccc(F)cc1`, the Potency result in experiment [1], in experiment [2], in experiment [3], in experiment [4], in [5] and in [6] was “inactive” each time. Also, the Potency result in experiment [7], in experiment [8], in experiment [10], in experiment [11], in experiment [13] and in experiment [14] was “inactive” in each case. The Potency result in experiment [15] and in experiment [16] was “inactive” in each case. For the same molecule, the molecule was classed as inactive in experiment [9]. Also, the activity change, positive = activation in [12] (at 42.5 µM (top of the series)) is -0.0729%.

Turning to `CCCCC1C(=O)NC(=O)N(C2CCCCC2)C1=O` (configuration not stated), the Potency result in [1], in experiment [2], in experiment [3], in experiment [4], in [17] and in [5] was “inactive” throughout. The Potency result in [18], in experiment [8], in experiment [10], in experiment [14], in experiment [15] and in experiment [16] was “inactive” in each case. Also, the molecule was classed as inactive in experiment [9].

Take `CCCCCBr`: the Potency entry in experiment [1], in experiment [2], in experiment [3], in experiment [4], in experiment [17] and in experiment [5] was “inactive” in each case. In addition, the Potency result in [18], in experiment [8], in experiment [10], in experiment [13], in experiment [15] and in experiment [16] was “inactive” throughout. Besides, the outcome in experiment [9] was inactive.

`CCOC(=O)NC(O)C(Cl)(Cl)Cl` (configuration not stated): the Potency result in experiment [1], in experiment [2], in [3], in experiment [4], in experiment [5] and in experiment [18] was “inactive” in each case. Moreover, the Potency entry in [8], in experiment [10], in experiment [14] and in experiment [16] was “inactive” throughout. In experiment [9], the outcome was inactive.

For `CCC1(C2=NCCN2)Cc2ccccc2O1` (configuration not stated), the Potency entry in experiment [1], in [2], in experiment [3], in experiment [4], in experiment [5] and in experiment [6] was “inactive” each time. Besides, the Potency entry in experiment [7], in [19], in experiment [18], in [8], in [10] and in experiment [11] was “inactive” each time. Moreover, the Potency entry in [13], in experiment [14], in experiment [15] and in experiment [16] was “inactive” throughout. Moreover, the activity change, positive = activation in experiment [12] (at 42.5 µM (top of the series)) was 5.71%.

For `O=C(CCl)CCl`, the Potency entry in experiment [1], in experiment [2], in experiment [3], in experiment [4], in experiment [5] and in [19] was “inactive” throughout. For the same molecule, the Potency result in experiment [10], in [13], in experiment [15] and in [16] was “inactive” in each case. The Potency in experiment [18] is 21.9 µM (active); in experiment [8], 104 µM (active); in [14] it was 18 µM (active) and 19.5 µM (active).

For `O=C1CC[C@@]2(O)[C@H]3Cc4ccc(O)c5c4[C@@]2(CCN3CC2CC2)[C@H]1O5`, the Potency entry in experiment [1], in experiment [2], in experiment [3], in [4], in experiment [17] and in [5] was “inactive” each time. Besides, the Potency result in [19], in experiment [18], in [8], in experiment [10], in experiment [13] and in experiment [14] was “inactive” in each case. Moreover, the Potency result in [15] and in experiment [16] was “inactive” throughout.

On to `CCOP(=S)(OCC)SCSc1cc(Cl)ccc1Cl`, for which the Potency result in [1], in [2], in experiment [3], in experiment [4], in experiment [17] and in [19] was “inactive” in each case. Also, the Potency result in [18], in experiment [8], in experiment [10], in [13], in experiment [14] and in experiment [15] was “inactive” throughout. The Potency result in experiment [16] is “inactive”. The molecule was classed as inactive in experiment [9].

With `CCCCCl`, the Potency result in experiment [1], in experiment [2], in experiment [3], in experiment [4], in experiment [5] and in [6] was “inactive” in each case. In addition, the Potency result in experiment [7], in experiment [19], in [18], in [8], in [10] and in experiment [11] was “inactive” each time. The Potency result in [14] and in experiment [16] was “inactive” each time. In experiment [9], the call was inactive. In addition, the activity change, positive = activation in [12] (at 92.4 µM (top of the series)) is -0.331%.

The record behind these values is PubChem BioAssay (Tox21).
